Source: PubChem BioAssay AID1645853 (Buhrlage Lab, Dana-Farber Cancer Institute and Novartis …, 2021)
Screen size: about 47,000 compounds; about 2,000 (4.3%) were called active. The sample as a whole holds a higher share of actives than the screen did. Unmarked numbers belong to inactive results. No stated cut-off is given here; in the data, active means inhibition above about 30%; inactive means the rest.

molecular target: Ubiquitin carboxyl-terminal hydrolase 8 (Homo sapiens) (UniProt P40818); assay: inhibitors of human USP8 deubiquitinase (AID 1645853); details: purified USP8, Ub-rhodamine cleavage fluorescence, 30 min; at 20 µM; active compounds read high
Sequence (P40818 whole entry, looked up): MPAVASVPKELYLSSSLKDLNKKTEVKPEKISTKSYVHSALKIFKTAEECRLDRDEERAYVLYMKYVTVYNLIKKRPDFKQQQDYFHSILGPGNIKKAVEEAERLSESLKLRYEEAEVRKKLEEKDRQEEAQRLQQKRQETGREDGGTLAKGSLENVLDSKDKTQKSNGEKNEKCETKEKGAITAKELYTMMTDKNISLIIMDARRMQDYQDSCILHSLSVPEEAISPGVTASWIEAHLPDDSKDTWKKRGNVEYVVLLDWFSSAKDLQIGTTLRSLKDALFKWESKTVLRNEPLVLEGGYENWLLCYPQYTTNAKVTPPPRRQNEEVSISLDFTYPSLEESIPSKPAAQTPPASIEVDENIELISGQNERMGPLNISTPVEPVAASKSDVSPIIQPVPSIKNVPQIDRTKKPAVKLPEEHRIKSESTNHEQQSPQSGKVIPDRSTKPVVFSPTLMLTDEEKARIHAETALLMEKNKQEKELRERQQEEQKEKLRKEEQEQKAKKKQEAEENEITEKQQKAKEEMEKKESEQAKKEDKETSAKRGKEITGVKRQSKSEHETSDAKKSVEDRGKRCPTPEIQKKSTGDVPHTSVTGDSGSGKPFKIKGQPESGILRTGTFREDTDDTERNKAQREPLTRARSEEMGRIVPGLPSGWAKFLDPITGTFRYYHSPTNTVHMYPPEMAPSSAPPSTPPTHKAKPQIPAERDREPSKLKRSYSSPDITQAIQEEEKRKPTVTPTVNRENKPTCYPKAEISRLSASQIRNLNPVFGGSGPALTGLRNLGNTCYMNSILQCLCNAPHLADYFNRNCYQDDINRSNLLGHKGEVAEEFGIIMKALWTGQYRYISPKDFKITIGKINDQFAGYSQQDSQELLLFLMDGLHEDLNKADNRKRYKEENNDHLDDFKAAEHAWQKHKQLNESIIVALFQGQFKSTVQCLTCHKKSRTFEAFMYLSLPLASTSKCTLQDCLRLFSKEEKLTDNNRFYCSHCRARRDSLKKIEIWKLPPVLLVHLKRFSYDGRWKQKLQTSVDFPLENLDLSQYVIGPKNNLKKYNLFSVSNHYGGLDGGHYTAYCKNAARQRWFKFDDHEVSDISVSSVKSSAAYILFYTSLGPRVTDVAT

SMILES	inhibition
Cn1nc(C(=O)Nc2ccc(F)cc2)c(=O)c2ccccc21	-3.42%
Cn1c(=O)c(N2CCC(C(=O)NCc3ccc(F)cc3)CC2)nc2cccnc21	7.77%
Cc1ccccc1-c1nc(-c2cn(CC(=O)Nc3ccccc3)cn2)no1	64.4% (active)
Cn1cc2nc(SCC(=O)NCc3ccc(Cl)cc3)n(CC3CC3)c(=O)c2n1	38.7% (active)
COC(=O)c1cc2c(ccn2C)n1CC(=O)N1CCN(Cc2ccc3c(c2)OCO3)CC1	22.5%
Cc1ccc(N2CC(c3nnc(NC(=O)CCCc4ccccc4)s3)CC2=O)cc1 (stereo unspecified)	-58.7%
COc1cc(C(=O)N(c2ccccn2)C2CCCCC2)cc(OC)c1OC	-3.54%
CCCNc1cc(N2CCCC(CCC(=O)N3CCC(C)CC3)C2)ncn1 (stereo unspecified)	-110%
Cc1cc(NC(=O)COC(=O)c2cccc(C)c2O)ccc1Br	0.58%
Cc1ccccc1NC(=O)Cc1csc2nc(-c3ccc(F)cc3)cn12	85.8% (active)
O=C(COc1cccc2ccc(N3CCC(Cc4ccccc4)CC3)nc12)NCc1ccc(F)cc1	65.7% (active)
COc1ccccc1NS(=O)(=O)c1ccc2oc(Nc3ccc(Cl)c(C(F)(F)F)c3)nc2c1	-24.6%
O=c1[nH]c(-c2ccccn2)nc2c1CCN(Cc1cnn(-c3ccc(F)cc3)c1)C2	-247%
CCOc1ccccc1NC(=O)Cc1cccs1	31.3% (active)
Cc1ccnc(C2CN(C(=O)CCn3cnc4ccccc43)CCO2)n1 (stereo unspecified)	19.3%
CCCCc1nc2sc3c(SCC(=O)NCc4ccccc4)ncnc3c2c2c1CCC2	-1.42%
Cc1nc(C2CCN(C(=O)Cc3ccc(F)cc3)CC2)ncc1C(N)=O	0.65%
C#CCOc1ccc(CN2CCc3nc(-c4cccnc4)[nH]c(=O)c3C2)cc1OC	13.3%
O=C(CN1CCC(c2nc(-c3ccccc3)no2)CC1)Nc1ccccc1	3.46%

SMILES	inhibition
O=S(=O)(c1ccccc1)n1nc(-c2cccnc2)nc1NCc1ccc(Cl)cc1	3.57%
Cc1ccccc1-c1nc(-c2cccc(OCC(=O)N3CCOCC3)c2)no1	7.89%
O=S(=O)(c1ccccc1)N1CCCCCC1C1CCN(Cc2nc(C3CC3)no2)CC1 (stereo unspecified)	-3.93%
CNc1cncc(C2CCCN2C(=O)Cc2ccc3c(c2)OCO3)n1 (stereo unspecified)	-1.13%
CCc1nnc2ccc(S(=O)(=O)N(CC)c3ccccc3)cn12	-281%
Cc1ccc(CSc2nnc(/C=C/c3ccccc3)o2)cc1	-1.95%
Clc1ccccc1C1SCC2=Nc3ccccc3CN21 (stereo unspecified)	-101%
CN(C)[C@@H]1CN(S(=O)(=O)N2CCOCC2)C[C@H]1O	11.8%
Cc1cccc(C(=O)Nc2ccc(-n3c(C)nc4ncccc4c3=O)cc2C)c1	5.93%
COc1ccc(-c2cnoc2-c2ccc(O)cc2O)cc1OC	22%
CC1(C)CCC2(C(=O)O)CC[C@]3(C)C(=CC[C@@H]4[C@@]5(C)CCC(O)C(C)(C)[C@@H]5CC[C@]43C)C2C1 (stereo partly specified)	4.43%
COc1cccc(-c2noc(CN3CCCC3c3cc(OC)ccc3OC)n2)c1 (stereo unspecified)	-12.7%
COCCN1CC[C@@H]2Oc3ccccc3S(=O)(=O)N(Cc3cccnc3)[C@H]2CC1	-50.1%
O=C(Nc1ccc(-c2nc3cnccc3o2)c(O)c1)c1ccc(-c2ccccc2)cc1	-4.15%
Cc1ccc2c(c1)CN(S(C)(=O)=O)CC1(CCN(CC(=O)N3CCCCC3)CC1)O2	0.0399%
O=C(CSc1n[nH]c(-c2cccnc2)n1)Nc1ccc(Cl)cc1	-5.47%
CCOC(=O)c1cc2c(ccn2C)n1CC(=O)Nc1ccc2c(c1)OCCO2	32.8% (active)
Nc1ccc(C(=O)OCC(=O)NC2CCCc3ccccc32)cc1[N+](=O)[O-] (stereo unspecified)	50.4% (active)
O=C(NC1CCN(Cc2ccccc2)CC1)c1cn2c(n1)CCCC2	-18.5%

SMILES	inhibition
Cc1cc(C)nc(-n2nc(C)c(C#N)c2NC(=O)c2cccc(Cl)c2)n1	2.08%
COc1ccc(CC(=O)Nc2cnc(-c3ccccc3)nc2)cc1	-7.3%
Cc1csc(C2(NC(=O)Cc3cc(C)on3)CCCC2)n1	74.9% (active)
COc1cccc(S(=O)(=O)N2CCC(c3nccc(C)n3)C2)c1 (stereo unspecified)	0.292%
O=C1NCCCCC1NS(=O)(=O)c1ccc2c(c1)OCCCO2 (stereo unspecified)	-2.35%
CC(C)(C)C(=O)Cn1c(=O)n(Cc2ccco2)c(=O)c2ccccc21	-0.0891%
Cc1ccc(-c2cn3ccn(-c4ccc(C)cc4C)c(=O)c3n2)cc1	43% (active)
O=C(Cc1ccccc1)Nc1ccc(-c2nc3cnccc3o2)c(O)c1	74.3% (active)
N#Cc1ccc(NC(=O)COC(=O)c2ccc3ccccc3n2)cc1	-17.7%
Cc1ccc(-n2cc(-c3noc(C(=O)Nc4ccc(F)cc4C)n3)nn2)cc1	99% (active)
Cn1c2c(c(=O)n(C)c1=O)C(c1cccc(Cl)c1Cl)CC(=O)N2 (stereo unspecified)	-0.255%
Cc1nc(-c2cccc(NC(=O)C3CCN(c4ccccc4)C3=O)c2)no1 (stereo unspecified)	27.7%
O=C(COc1cccc2ccc(N3CCC(Cc4ccccc4)CC3)nc12)Nc1cccc(F)c1	84.1% (active)
CC1CCc2c(sc3ncnc(OCc4cccc([N+](=O)[O-])c4)c23)C1 (stereo unspecified)	-36.3%
Cc1nc(C2CCCN2C(=O)c2ccc(OCC3CC3)nc2)no1 (stereo unspecified)	5.37%
COc1ccc(NC(=O)c2ccnc(Nc3ccc(OC)cc3)c2)cc1	25.4%
O=C(NCCc1ccccc1)c1cc2c(s1)CS(=O)(=O)C2	3.17%
CCOC(=O)c1c(NC(=O)c2ccco2)sc(Cc2ccc3c(c2)OCO3)c1C	20.7%
